Assay results from article PMC7862700, “An all-to-all approach to the identification of sequence-specific readers for epigenetic DNA modifications on cytosine”.

Experiments:
Assay in all cases: DAPPL (digital affinity profiling via proximity ligation, sequencing); 10 mM Tris-HCl pH 7.5, 50 mM NaCl, 1 mM DTT, 4% glycerol, room temperature, 30 min; GST-TFs on glutathione beads, 16-mer random dsDNA library, 0.1% formaldehyde crosslink after washing; high values mean tight binding
[1] = biological target: T1, FEV (Homo sapiens, UniProt Q99581 1-238); conditions: protein: recombinant; tags: N-terminal GST; dsDNA, one strand shown
T1 sequence: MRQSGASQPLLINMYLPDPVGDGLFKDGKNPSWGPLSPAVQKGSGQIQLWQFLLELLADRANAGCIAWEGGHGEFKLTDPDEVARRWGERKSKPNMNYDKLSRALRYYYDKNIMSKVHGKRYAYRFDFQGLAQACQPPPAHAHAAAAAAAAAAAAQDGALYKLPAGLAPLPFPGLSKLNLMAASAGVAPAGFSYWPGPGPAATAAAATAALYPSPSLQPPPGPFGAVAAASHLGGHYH
How it was run: (§1)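 Binding signal is each hexamer's read frequency for a factor divided by its frequency in the tag-only sample. The factors were GST-fused human transcription factors from yeast, captured on glutathione beads, DNA-barcoded and pooled with that sample. Pools were incubated with 200 nmole of a random double-stranded 16-mer DNA library in Tris/NaCl/DTT/glycerol buffer at room temperature for 30 min, then washed, crosslinked with 0.1% formaldehyde, proximity-ligated with BsaI/T4 ligase (1 h, 37 °C), PCR-amplified and sequenced on an Illumina NextSeq500.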

[2] = biological target: ETV5 (Homo sapiens, UniProt P41161 1-510); conditions: protein: recombinant; tags: N-terminal GST; dsDNA, one strand shown
ETV5, sequence (P41161 whole entry): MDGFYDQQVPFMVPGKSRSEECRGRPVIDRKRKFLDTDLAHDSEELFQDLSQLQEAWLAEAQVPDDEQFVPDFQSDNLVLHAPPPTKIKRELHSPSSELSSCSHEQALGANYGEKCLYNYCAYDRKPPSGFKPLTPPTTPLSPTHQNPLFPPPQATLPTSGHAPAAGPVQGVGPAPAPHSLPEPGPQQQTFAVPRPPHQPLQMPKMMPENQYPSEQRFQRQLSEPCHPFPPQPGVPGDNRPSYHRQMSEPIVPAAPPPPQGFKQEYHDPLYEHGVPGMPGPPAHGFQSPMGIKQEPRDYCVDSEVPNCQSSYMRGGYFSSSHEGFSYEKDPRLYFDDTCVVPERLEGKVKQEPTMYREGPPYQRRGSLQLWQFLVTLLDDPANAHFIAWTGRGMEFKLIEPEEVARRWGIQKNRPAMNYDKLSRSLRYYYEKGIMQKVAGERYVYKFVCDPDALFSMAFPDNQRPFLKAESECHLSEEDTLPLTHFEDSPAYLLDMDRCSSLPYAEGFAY
How it was run: as §1

[3] = biological target: HSF1 (Homo sapiens, UniProt Q00613 1-529); conditions: protein: recombinant; tags: N-terminal GST; chain copies: 3; dsDNA, one strand shown
HSF1, sequence (Q00613 whole entry): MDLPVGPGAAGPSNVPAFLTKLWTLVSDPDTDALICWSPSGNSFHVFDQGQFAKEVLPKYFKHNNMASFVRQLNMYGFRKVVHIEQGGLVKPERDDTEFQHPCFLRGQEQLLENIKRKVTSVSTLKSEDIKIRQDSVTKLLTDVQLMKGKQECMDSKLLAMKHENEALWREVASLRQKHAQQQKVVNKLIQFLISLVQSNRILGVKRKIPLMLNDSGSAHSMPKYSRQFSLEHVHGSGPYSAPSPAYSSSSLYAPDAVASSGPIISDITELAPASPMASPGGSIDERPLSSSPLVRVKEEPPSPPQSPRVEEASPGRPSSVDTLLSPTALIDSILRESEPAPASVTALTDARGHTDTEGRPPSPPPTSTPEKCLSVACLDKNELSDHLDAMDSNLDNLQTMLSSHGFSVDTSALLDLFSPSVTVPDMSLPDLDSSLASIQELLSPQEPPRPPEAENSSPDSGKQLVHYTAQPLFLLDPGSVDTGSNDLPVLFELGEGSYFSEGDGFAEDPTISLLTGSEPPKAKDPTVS
How it was run: as §1

[4] = biological target: T2, SPIC (Homo sapiens, UniProt Q8N5J4 1-248); conditions: protein: recombinant; tags: N-terminal GST; dsDNA, one strand shown
T2 sequence: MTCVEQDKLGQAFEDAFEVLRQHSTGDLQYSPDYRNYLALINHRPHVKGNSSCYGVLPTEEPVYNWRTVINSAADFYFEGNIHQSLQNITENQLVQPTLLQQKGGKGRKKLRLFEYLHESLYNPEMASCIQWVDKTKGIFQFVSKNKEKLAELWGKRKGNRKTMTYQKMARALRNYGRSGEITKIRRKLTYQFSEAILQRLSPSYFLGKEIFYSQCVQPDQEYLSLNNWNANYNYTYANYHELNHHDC
How it was run: as §1

[5] = biological target: ELF4 (Homo sapiens, UniProt Q99607 1-663); conditions: protein: recombinant; tags: N-terminal GST; dsDNA, one strand shown
ELF4, sequence (Q99607 whole entry): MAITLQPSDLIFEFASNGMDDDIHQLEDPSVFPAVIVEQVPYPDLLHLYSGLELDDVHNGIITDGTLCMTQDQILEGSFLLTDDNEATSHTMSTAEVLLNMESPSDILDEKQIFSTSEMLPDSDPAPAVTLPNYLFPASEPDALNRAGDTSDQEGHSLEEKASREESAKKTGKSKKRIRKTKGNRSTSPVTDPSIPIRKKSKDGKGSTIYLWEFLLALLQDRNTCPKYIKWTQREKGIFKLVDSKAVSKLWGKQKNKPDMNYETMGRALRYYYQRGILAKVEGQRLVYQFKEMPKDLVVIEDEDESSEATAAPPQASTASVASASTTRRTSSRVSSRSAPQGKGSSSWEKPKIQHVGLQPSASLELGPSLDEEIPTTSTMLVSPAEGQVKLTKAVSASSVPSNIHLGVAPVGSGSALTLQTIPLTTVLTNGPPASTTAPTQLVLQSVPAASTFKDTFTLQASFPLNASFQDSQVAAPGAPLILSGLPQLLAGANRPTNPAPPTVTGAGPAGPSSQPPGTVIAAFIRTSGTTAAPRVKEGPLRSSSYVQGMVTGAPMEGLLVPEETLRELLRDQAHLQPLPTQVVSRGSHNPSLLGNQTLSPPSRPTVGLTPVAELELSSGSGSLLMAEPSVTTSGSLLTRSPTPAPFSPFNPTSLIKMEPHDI
How it was run: as §1

[6] = biological target: T3, ELK4 (Homo sapiens, UniProt P28324-2 1-405); conditions: protein: recombinant; tags: N-terminal GST; dsDNA, one strand shown
T3 sequence: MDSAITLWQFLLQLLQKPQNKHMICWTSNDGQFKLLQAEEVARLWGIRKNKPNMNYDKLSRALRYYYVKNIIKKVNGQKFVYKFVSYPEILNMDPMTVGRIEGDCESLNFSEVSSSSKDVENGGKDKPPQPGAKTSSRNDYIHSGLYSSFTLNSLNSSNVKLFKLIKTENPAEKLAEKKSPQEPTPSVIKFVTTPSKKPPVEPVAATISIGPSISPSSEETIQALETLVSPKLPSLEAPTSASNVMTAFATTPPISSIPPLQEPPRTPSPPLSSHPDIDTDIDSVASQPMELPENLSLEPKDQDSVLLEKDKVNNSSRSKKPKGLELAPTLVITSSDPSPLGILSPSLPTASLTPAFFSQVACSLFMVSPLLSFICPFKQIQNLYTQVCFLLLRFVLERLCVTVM
How it was run: as §1

[7] = biological target: T4, ETV2 (Homo sapiens, UniProt O00321 1-342); conditions: protein: recombinant; tags: N-terminal GST; dsDNA, one strand shown
T4 sequence: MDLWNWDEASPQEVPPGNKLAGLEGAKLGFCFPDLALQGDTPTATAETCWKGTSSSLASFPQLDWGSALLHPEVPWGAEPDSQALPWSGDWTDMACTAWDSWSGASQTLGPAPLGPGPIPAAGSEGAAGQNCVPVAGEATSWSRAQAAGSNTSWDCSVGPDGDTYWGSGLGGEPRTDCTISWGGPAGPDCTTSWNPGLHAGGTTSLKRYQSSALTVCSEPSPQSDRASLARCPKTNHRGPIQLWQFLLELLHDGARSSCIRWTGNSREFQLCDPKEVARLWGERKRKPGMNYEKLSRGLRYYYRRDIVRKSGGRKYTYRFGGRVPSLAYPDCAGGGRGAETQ
How it was run: as §1

[8] = biological target: T5, ELF3 (Homo sapiens, UniProt P78545 1-371); conditions: protein: recombinant; tags: N-terminal GST; dsDNA, one strand shown
T5 sequence: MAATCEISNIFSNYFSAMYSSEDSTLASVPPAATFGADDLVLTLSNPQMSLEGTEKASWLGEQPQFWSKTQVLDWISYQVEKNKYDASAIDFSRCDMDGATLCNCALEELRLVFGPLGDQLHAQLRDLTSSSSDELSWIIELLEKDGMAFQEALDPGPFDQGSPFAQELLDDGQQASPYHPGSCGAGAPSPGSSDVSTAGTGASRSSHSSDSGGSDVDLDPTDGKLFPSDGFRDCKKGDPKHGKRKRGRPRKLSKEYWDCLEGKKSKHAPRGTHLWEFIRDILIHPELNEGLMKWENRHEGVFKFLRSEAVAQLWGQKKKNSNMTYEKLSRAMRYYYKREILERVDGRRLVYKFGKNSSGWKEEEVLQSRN
How it was run: as §1

[9] = biological target: CRX (Homo sapiens, UniProt O43186 1-299); conditions: protein: recombinant; tags: N-terminal GST; dsDNA, one strand shown
CRX, sequence (O43186 whole entry): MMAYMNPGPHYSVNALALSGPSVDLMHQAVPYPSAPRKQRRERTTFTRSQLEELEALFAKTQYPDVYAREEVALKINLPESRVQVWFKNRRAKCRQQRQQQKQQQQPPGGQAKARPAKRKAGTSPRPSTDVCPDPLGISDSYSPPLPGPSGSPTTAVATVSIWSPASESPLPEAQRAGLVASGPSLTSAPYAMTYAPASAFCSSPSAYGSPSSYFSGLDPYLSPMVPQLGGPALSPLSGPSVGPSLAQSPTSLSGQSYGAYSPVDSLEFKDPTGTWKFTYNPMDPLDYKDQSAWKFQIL
How it was run: as §1

[10] = biological target: ETV1 (Homo sapiens, UniProt P50549 1-477); conditions: protein: recombinant; tags: N-terminal GST; dsDNA, one strand shown
ETV1, sequence (P50549 whole entry): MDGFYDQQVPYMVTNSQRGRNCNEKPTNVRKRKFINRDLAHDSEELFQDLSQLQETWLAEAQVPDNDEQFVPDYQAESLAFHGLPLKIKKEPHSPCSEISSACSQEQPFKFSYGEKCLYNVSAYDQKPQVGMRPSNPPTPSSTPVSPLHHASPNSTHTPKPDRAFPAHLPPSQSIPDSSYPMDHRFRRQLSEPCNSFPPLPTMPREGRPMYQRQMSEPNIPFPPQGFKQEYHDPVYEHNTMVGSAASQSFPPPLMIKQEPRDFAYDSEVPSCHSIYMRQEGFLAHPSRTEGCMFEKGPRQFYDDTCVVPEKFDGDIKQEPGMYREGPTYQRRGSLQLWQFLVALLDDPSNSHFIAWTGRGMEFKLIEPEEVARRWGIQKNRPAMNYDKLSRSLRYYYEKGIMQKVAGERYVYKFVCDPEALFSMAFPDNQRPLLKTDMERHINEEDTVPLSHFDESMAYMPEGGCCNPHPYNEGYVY
How it was run: as §1

[11] = biological target: T6, ERF (Homo sapiens, UniProt P50548 1-548); conditions: protein: recombinant; tags: N-terminal GST; dsDNA, one strand shown
T6 sequence: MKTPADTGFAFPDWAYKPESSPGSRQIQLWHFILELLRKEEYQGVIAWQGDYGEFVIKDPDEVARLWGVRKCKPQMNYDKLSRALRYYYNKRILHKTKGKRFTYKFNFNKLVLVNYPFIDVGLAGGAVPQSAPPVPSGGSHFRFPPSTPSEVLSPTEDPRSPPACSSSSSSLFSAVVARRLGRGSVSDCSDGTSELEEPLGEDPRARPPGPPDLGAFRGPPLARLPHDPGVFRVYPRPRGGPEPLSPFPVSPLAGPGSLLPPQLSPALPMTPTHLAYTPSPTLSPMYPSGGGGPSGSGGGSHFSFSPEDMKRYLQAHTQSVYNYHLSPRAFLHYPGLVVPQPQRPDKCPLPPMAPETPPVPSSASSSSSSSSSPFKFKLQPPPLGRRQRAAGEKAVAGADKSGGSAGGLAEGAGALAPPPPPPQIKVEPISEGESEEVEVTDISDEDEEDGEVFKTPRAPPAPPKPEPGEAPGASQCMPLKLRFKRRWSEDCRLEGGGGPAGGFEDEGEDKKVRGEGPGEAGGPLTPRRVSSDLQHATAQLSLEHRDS
How it was run: as §1

[12] = biological target: T7, ETV3L (Homo sapiens, UniProt Q6ZN32 1-361); conditions: protein: recombinant; tags: N-terminal GST; dsDNA, one strand shown
T7 sequence: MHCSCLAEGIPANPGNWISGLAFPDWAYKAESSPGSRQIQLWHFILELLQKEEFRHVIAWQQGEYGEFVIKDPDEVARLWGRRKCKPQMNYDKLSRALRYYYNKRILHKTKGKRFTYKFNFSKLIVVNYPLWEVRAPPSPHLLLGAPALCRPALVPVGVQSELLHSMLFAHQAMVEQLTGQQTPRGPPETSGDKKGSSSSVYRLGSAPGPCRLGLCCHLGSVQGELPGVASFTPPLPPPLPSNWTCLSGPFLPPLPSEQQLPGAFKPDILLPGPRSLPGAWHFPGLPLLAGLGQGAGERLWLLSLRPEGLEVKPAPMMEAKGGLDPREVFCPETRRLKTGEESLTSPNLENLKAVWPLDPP
How it was run: as §1

[13] = biological target: T8, ETS2 (Homo sapiens, UniProt P15036 1-469); conditions: protein: recombinant; tags: N-terminal GST; dsDNA, one strand shown
T8 sequence: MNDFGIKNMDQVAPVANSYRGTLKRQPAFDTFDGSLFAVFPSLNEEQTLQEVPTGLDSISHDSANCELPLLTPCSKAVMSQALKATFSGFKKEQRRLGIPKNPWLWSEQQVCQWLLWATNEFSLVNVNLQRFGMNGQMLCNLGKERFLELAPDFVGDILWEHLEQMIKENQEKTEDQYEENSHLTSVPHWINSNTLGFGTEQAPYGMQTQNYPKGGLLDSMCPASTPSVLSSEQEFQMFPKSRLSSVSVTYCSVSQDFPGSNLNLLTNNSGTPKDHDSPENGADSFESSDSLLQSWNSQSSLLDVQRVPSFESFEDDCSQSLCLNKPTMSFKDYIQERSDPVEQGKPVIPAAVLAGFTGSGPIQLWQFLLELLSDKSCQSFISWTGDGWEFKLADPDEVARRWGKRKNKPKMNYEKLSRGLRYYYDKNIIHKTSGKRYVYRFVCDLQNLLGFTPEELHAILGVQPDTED
How it was run: as §1

[14] = biological target: T9, SPDEF (Homo sapiens, UniProt O95238 1-335); conditions: protein: recombinant; tags: N-terminal GST; dsDNA, one strand shown
T9 sequence: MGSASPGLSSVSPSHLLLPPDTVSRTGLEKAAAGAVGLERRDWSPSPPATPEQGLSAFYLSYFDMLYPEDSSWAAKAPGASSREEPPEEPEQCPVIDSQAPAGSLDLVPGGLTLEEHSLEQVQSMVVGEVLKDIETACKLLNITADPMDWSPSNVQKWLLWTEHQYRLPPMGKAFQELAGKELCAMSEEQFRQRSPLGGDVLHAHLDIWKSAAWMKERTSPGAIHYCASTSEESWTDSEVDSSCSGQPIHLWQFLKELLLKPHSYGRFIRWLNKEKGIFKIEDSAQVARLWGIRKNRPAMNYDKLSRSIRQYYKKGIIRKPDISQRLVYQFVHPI
How it was run: as §1

[15] = biological target: T10, ETV7 (Homo sapiens, UniProt Q9Y603 1-341); conditions: protein: recombinant; tags: N-terminal GST; dsDNA, one strand shown
T10 sequence: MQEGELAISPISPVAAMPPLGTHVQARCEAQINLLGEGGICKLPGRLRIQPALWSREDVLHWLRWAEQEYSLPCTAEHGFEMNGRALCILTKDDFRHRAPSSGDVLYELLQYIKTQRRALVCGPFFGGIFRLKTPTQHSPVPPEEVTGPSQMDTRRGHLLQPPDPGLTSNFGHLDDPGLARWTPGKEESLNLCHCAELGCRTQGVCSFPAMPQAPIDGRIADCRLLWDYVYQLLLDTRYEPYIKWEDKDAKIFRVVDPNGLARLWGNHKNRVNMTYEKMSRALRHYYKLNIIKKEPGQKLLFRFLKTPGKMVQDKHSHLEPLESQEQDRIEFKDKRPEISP
How it was run: as §1

[16] = biological target: T11, ELF5 (Homo sapiens, UniProt Q9UKW6-2 1-255); conditions: protein: recombinant; tags: N-terminal GST; dsDNA, one strand shown
T11 sequence: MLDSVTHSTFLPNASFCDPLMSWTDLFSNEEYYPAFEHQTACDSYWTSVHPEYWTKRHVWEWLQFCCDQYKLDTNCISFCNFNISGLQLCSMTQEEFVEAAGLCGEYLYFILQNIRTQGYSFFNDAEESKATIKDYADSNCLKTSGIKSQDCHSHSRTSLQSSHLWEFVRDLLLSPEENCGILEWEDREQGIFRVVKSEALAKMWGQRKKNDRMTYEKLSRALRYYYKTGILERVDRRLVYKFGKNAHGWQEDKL
How it was run: as §1

[17] = biological target: T12, ETV3 (Homo sapiens, UniProt P41162-2 1-143); conditions: protein: recombinant; tags: N-terminal GST; dsDNA, one strand shown
T12 sequence: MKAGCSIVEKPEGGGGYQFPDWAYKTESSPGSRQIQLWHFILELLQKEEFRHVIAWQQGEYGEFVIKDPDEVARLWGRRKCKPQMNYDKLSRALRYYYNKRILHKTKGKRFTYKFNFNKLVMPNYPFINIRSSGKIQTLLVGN
How it was run: as §1

[18] = biological target: ETV6 (Homo sapiens, UniProt P41212 1-452); conditions: protein: recombinant; tags: N-terminal GST; dsDNA, one strand shown
ETV6, sequence (P41212 whole entry): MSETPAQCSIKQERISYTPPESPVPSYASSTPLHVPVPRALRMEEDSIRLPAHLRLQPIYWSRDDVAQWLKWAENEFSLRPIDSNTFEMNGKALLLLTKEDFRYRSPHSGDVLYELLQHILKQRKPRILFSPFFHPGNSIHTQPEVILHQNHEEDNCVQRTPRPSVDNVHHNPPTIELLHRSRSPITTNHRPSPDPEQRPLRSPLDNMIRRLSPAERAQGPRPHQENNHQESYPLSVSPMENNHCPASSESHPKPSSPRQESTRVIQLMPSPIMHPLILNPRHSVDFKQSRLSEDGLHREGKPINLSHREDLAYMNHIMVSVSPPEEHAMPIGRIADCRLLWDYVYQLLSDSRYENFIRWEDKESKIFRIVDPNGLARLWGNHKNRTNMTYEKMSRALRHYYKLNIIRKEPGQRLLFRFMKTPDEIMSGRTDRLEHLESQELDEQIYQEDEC
How it was run: as §1

With CTTTCT the binding signal [1] was 1.47 fold enrichment (6-mer frequency, TF over GST control), the binding signal [2] was 1.52 fold enrichment (6-mer frequency, TF over GST control) and the binding signal [3] was 2.74 fold enrichment (6-mer frequency, TF over GST control). The binding signal [4] was 1.67 fold enrichment (6-mer frequency, TF over GST control), the binding signal [5] was 1.48 fold enrichment (6-mer frequency, TF over GST control) and the binding signal [6] was 1.54 fold enrichment (6-mer frequency, TF over GST control). For the same sequence, the binding signal [7] was 1.65 fold enrichment (6-mer frequency, TF over GST control), the binding signal [8] was 1.73 fold enrichment (6-mer frequency, TF over GST control) and the binding signal [9] was 1.76 fold enrichment (6-mer frequency, TF over GST control). The binding signal [10] was 1.56 fold enrichment (6-mer frequency, TF over GST control), the binding signal [11] was 1.63 fold enrichment (6-mer frequency, TF over GST control) and the binding signal [12] was 1.5 fold enrichment (6-mer frequency, TF over GST control). The binding signal [13] was 1.55 fold enrichment (6-mer frequency, TF over GST control), the binding signal [14] was 1.44 fold enrichment (6-mer frequency, TF over GST control) and the binding signal [15] was 1.46 fold enrichment (6-mer frequency, TF over GST control). For the same sequence, the binding signal [16] was 1.5 fold enrichment (6-mer frequency, TF over GST control), the binding signal [17] was 1.52 fold enrichment (6-mer frequency, TF over GST control) and the binding signal [18] was 1.52 fold enrichment (6-mer frequency, TF over GST control).
